The sequences below were run on PPARg DBDmut:RXRa IVT, anti-PPARg (DBD mutation: PPARg1 K132A/R137A, NR concentration 270 nM, RXRa partner concentration 90 nM) (assay: PBM binding z-score (relative to random genomic background probes); higher = stronger binding; sequences stand for … in GC…GCGATTGACAGCGTAGAATGAAGG).
Method in brief: (§1)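 Binding z-scores take random background probes as their reference. They come from custom Agilent 4×180K protein-binding microarrays incubated 1 h with ligand-free nuclear receptor dimers, with antibodies against each partner (one per run) detecting binding. Scanned fluorescence was regression-normalized.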
For ATCTCTAGGTAAGACTCAGTTCACTGAAGAACGC, the PBM binding z-score was 0.951. In the case of TCATATAGATAATACAGGTGAAAGTCGGCATCTA, the PBM binding z-score is reported as 1.59. For AATAAAGGGTCACTAGGCCAGAGTAGGTACGAAT, the PBM binding z-score was 1.89. TCGATTAGGTTACCAATGGGGCATTCAGCTTTCT gave a PBM binding z-score of 0.217. Sequence ACTAGTTGGTCAGCTGACGTCACACACAATTCGG has a PBM binding z-score of 0.728. AATACAGGGTCATCGTAGTCCAGAGTACGCACAG gave a PBM binding z-score of 1.99. Work on CGAACGAGGGCATGAGATGATAGCAAATGCCGAT yielded a PBM binding z-score of 0.746. Work on ATACCAAGGAGATCGTGAGGTCGTTGATACTAAC yielded a PBM binding z-score of -0.211. With GCTAGCAGGCCATTTCGGTCACTCAATGACGGGC the PBM binding z-score was -0.625. ACTATTAGGTGAGACGAGGGCAACCGATAGGTTG showed a PBM binding z-score of 1.23. For TCCTATAGGTAAATGCTAGGTGAAAGTCCGATCT, the PBM binding z-score was 0.193. Sequence ATCTCTAGATAAGACTCAGTTCAGTGAAGAACGC has a PBM binding z-score of -0.428. In the case of TTAGCAAGGTGAGCTGAGGTCGTTGATCCAACTC, the PBM binding z-score is reported as -0.527. CGCCCAAGGTCATAGGAGGTCAGTGAAGACAGAT showed a PBM binding z-score of -0.0879. For GCATATAGGTAGTACAAGGTGAAAGTCCGATTGT, the PBM binding z-score was 0.664. Sequence CAAACTAGGTCAAACGTCAAAGTCGAGCCAACCA has a PBM binding z-score of 4.47. Sequence GCGACTGGGGCATCAGCAGGTTACCGTAACTTAA has a PBM binding z-score of -0.711. Work on GCTGCTAGGTCAGGTTGGTCAGCTTACGGGTACG yielded a PBM binding z-score of -0.781. In the case of CGTCCAAGGTCAGAGAGGTCAGTGAATGCCGAGT, the PBM binding z-score is reported as 0.28. TAGCCTAGGTCAGGCGGGCCAGTATAGTGTCGGC gave a PBM binding z-score of -0.617. Work on TCTAGTTGGTCACCGAGGTCACACACGACGGGTA yielded a PBM binding z-score of 1.31. GCTGCTAGGTCAACTGTTGGTCAGCTAAAGCTCG showed a PBM binding z-score of 0.227. ACAGACAGGTGATGAAGGCAACTCAGGCTATCAT was tested, and the PBM binding z-score was 0.175. Sequence CGAACTAGGTCATCCTGGACAGTGAATACATTGA has a PBM binding z-score of 1.58. Work on TTACCAAGGTGAAGGTTGTTGATCCCTCTGTAGA yielded a PBM binding z-score of 0.413. Sequence GATACAGGGCCAAGGCCAGAGTACGCGTATTGAT has a PBM binding z-score of -0.899. For TTACCAAGGTGCAAGGTCGTTGATGCACGCCTTG, the PBM binding z-score was -0.472. Work on CCTAGTTGATCAAGGTCACACACGCTATAGGTAC yielded a PBM binding z-score of 1.49. Sequence CATACTGGGCCACGAAAGGTCATTGATTCAGTGA has a PBM binding z-score of 1.83. For CCTAGTGGGTCAAGGTCACACACGCTATAGGTAC, the PBM binding z-score was 2.26. GGAACGAGGGCATTCGTGTTGATAGCATGGCGAT showed a PBM binding z-score of -0.566. Work on TCTAGTTGGTCCCGGAGGTCACACACGACGGGTA yielded a PBM binding z-score of 0.461. CCTAGCAGCCCAGGGTCACTCAAGCATTTCGCTT showed a PBM binding z-score of -1.11. Sequence CCTACTGGGTCAAGGTCATTGATCAGTCAAAGCA has a PBM binding z-score of 0.76. CAAACTAGGTTACCGGAAGGTCAAAGTCCGCATG gave a PBM binding z-score of 1.12. TCATGTAGATCAGCAGGTTAAGAAAGCTGGCCAA was tested, and the PBM binding z-score was -0.501. In the case of AGAACGAGGGCAATGAGTTGATAGCGCGGGTGGC, the PBM binding z-score is reported as 0.0277. Work on CCTTATGGGTCACTGACAGGTTATAGCATTTGGA yielded a PBM binding z-score of 0.901. GCGACTGGGGCAAAGCAGGTCACCATAAGGTTGG gave a PBM binding z-score of 0.568. Work on CGTCCAAGGTGAAAGGTCAGTGAAGAGATGACGG yielded a PBM binding z-score of -0.368.

What follows are sequences tested on PPARg DBDmut IVT, anti-PPARg (DBD mutation: PPARg1 K132A/R137A, NR concentration 270 nM) in the same assay as above.
Method in brief: as §1
ATCTCTAGGTAAGACTCAGTTCACTGAAGAACGC gave a PBM binding z-score of 1.23. With TCATATAGATAATACAGGTGAAAGTCGGCATCTA the PBM binding z-score was 1.15. With AATAAAGGGTCACTAGGCCAGAGTAGGTACGAAT the PBM binding z-score was 1.25. In the case of TCGATTAGGTTACCAATGGGGCATTCAGCTTTCT, the PBM binding z-score is reported as 0.237. With ACTAGTTGGTCAGCTGACGTCACACACAATTCGG the PBM binding z-score was 0.709. For AATACAGGGTCATCGTAGTCCAGAGTACGCACAG, the PBM binding z-score was 2.18. CGAACGAGGGCATGAGATGATAGCAAATGCCGAT showed a PBM binding z-score of -0.282. Sequence ATACCAAGGAGATCGTGAGGTCGTTGATACTAAC has a PBM binding z-score of 0.112. For GCTAGCAGGCCATTTCGGTCACTCAATGACGGGC, the PBM binding z-score was -0.867. For ACTATTAGGTGAGACGAGGGCAACCGATAGGTTG, the PBM binding z-score was 0.854. With TCCTATAGGTAAATGCTAGGTGAAAGTCCGATCT the PBM binding z-score was 0.879. For ATCTCTAGATAAGACTCAGTTCAGTGAAGAACGC, the PBM binding z-score was 1.1. In the case of TTAGCAAGGTGAGCTGAGGTCGTTGATCCAACTC, the PBM binding z-score is reported as -1.48. Work on CGCCCAAGGTCATAGGAGGTCAGTGAAGACAGAT yielded a PBM binding z-score of -0.0436. With GCATATAGGTAGTACAAGGTGAAAGTCCGATTGT the PBM binding z-score was 0.977. In the case of CAAACTAGGTCAAACGTCAAAGTCGAGCCAACCA, the PBM binding z-score is reported as 4.15. Work on GCGACTGGGGCATCAGCAGGTTACCGTAACTTAA yielded a PBM binding z-score of -1.13. GCTGCTAGGTCAGGTTGGTCAGCTTACGGGTACG showed a PBM binding z-score of -0.52. In the case of CGTCCAAGGTCAGAGAGGTCAGTGAATGCCGAGT, the PBM binding z-score is reported as -0.412. Work on TAGCCTAGGTCAGGCGGGCCAGTATAGTGTCGGC yielded a PBM binding z-score of -0.515. In the case of TCTAGTTGGTCACCGAGGTCACACACGACGGGTA, the PBM binding z-score is reported as 2.33. Sequence GCTGCTAGGTCAACTGTTGGTCAGCTAAAGCTCG has a PBM binding z-score of -0.586. Sequence ACAGACAGGTGATGAAGGCAACTCAGGCTATCAT has a PBM binding z-score of -1.07. CGAACTAGGTCATCCTGGACAGTGAATACATTGA showed a PBM binding z-score of 0.831. TTACCAAGGTGAAGGTTGTTGATCCCTCTGTAGA gave a PBM binding z-score of -0.108. Work on GATACAGGGCCAAGGCCAGAGTACGCGTATTGAT yielded a PBM binding z-score of -1.53. For TTACCAAGGTGCAAGGTCGTTGATGCACGCCTTG, the PBM binding z-score was -0.179. CCTAGTTGATCAAGGTCACACACGCTATAGGTAC was tested, and the PBM binding z-score was 1.07. Sequence CATACTGGGCCACGAAAGGTCATTGATTCAGTGA has a PBM binding z-score of 0.862. CCTAGTGGGTCAAGGTCACACACGCTATAGGTAC gave a PBM binding z-score of 1.37. Work on GGAACGAGGGCATTCGTGTTGATAGCATGGCGAT yielded a PBM binding z-score of -0.299. TCTAGTTGGTCCCGGAGGTCACACACGACGGGTA gave a PBM binding z-score of 1. Work on CCTAGCAGCCCAGGGTCACTCAAGCATTTCGCTT yielded a PBM binding z-score of -1.49. Sequence CCTACTGGGTCAAGGTCATTGATCAGTCAAAGCA has a PBM binding z-score of 0.202. For CAAACTAGGTTACCGGAAGGTCAAAGTCCGCATG, the PBM binding z-score was 1.42. TCATGTAGATCAGCAGGTTAAGAAAGCTGGCCAA showed a PBM binding z-score of -0.804. With AGAACGAGGGCAATGAGTTGATAGCGCGGGTGGC the PBM binding z-score was -0.898. With CCTTATGGGTCACTGACAGGTTATAGCATTTGGA the PBM binding z-score was 0.187. For GCGACTGGGGCAAAGCAGGTCACCATAAGGTTGG, the PBM binding z-score was -0.842. CGTCCAAGGTGAAAGGTCAGTGAAGAGATGACGG showed a PBM binding z-score of -0.702.
